# Screening data: PubChem BioAssay, several laboratories
# Shown are actives, neighbours in structure and some others; about 4.1% of the full set was active somewhere.
# Cav3 T inh = Cav3.2 calcium influx blockers – cell-based, Fluo-4 calcium fluorescence, FDSS, MLSMR library, primary screen; Voltage-dependent T-type calcium channel subunit alpha-1H (Homo sapiens), O95180; actives 4% (n = 100,000); B-score at 10 µM; Cav3.2-expressing cells; active compounds read low;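 active = single-dose well whose peak fluorescence ratio is a statistical outlier from its plate by either plate-standardised score or position-corrected B-score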
# Target sequence (O95180 whole entry, looked up): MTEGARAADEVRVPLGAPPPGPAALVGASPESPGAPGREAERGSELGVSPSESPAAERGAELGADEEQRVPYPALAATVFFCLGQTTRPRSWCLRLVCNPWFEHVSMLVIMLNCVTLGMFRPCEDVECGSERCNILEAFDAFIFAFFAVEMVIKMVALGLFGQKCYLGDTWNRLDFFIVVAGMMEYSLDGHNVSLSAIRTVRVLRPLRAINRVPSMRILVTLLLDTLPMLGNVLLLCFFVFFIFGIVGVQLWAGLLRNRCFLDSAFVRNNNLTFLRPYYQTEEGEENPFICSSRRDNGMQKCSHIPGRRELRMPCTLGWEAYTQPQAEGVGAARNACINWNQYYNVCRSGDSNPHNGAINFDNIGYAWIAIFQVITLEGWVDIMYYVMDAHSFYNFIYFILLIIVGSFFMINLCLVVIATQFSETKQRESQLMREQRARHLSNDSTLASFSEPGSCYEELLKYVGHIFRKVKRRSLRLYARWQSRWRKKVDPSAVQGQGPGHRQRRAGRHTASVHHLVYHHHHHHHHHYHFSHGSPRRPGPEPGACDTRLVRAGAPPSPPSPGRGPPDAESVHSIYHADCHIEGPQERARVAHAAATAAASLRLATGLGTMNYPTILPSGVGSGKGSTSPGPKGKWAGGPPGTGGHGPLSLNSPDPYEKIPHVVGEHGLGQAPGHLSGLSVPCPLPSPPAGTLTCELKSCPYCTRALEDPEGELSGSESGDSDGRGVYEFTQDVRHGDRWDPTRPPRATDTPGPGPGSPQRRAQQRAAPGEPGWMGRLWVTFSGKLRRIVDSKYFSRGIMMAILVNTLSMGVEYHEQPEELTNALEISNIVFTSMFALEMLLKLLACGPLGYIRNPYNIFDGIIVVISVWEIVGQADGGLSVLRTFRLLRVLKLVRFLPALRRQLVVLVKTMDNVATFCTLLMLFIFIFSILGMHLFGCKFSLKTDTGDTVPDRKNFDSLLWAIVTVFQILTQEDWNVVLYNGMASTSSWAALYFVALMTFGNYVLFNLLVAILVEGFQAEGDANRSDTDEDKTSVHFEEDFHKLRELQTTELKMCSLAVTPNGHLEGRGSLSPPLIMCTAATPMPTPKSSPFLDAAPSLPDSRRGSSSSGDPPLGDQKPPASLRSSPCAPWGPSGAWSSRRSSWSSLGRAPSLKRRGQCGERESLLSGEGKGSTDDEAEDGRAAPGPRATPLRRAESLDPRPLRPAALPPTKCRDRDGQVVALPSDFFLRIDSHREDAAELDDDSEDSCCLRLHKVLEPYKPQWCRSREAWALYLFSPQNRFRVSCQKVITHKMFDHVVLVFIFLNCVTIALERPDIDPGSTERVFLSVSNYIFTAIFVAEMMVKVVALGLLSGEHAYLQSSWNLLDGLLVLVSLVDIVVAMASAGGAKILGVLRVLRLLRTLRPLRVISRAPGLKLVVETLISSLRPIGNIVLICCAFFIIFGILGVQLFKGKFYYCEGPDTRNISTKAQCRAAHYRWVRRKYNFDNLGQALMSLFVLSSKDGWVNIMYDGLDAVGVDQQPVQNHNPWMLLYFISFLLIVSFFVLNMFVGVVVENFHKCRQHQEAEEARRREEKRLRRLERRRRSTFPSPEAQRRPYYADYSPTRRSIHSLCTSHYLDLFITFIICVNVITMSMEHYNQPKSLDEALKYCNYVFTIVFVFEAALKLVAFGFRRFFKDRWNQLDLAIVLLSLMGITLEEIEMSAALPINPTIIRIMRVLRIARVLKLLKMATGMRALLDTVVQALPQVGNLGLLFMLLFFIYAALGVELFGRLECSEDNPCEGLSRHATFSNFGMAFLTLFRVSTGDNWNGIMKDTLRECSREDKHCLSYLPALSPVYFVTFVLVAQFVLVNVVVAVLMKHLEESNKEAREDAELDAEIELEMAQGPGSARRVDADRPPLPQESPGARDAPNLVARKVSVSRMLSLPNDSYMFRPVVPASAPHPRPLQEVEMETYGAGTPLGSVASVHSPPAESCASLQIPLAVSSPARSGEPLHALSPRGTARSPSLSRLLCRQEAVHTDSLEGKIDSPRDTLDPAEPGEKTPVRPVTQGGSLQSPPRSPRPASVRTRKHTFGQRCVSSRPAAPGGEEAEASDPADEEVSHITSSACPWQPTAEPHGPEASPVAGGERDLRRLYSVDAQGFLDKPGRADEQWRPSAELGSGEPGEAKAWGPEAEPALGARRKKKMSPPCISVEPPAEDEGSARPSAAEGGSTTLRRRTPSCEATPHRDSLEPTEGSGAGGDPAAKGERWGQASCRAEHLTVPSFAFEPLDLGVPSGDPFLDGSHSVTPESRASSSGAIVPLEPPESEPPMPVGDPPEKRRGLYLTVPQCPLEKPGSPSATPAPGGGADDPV
# Pyk2 oligo antag = antagonists of Pyk2 self-association, primary screen, Q293 cells, FERM NanoBiT luminescence, HTS | Protein-tyrosine kinase 2-beta (Homo sapiens), Q14289 | active compounds read low | z-score (the deposit names both 25 µM and 10 µM) | actives 0.83% (n = 99,000) | AID 1347419, 2020;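 active = Z-score of -3 or lower, scaled per plate to the spread of control and sample wells; inactive = z-score above -3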;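 note: negative z-score means lost luminescence so less FERM oligomerization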
# MRP reversal = reversal of MRP1-mediated doxorubicin resistance, primary screen, H69AR cells, doxorubicin co-treatment; differential viability (reversal), % at 10 µM; H69AR cells + 2 uM doxorubicin, CellTiter-Glo, 72 h; actives 0.04% (n = 85,000); AID 602, 2007;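 active = viability drop by adding the cancer drug above about 55%, with treated viability meeting a 40% cutoff, limit read from the data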;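 note: viability without doxorubicin minus viability with 2 µM doxorubicin for each compound; larger differential means the compound sensitizes cells more to doxorubicin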
# Mac1 fbg inh = inhibitors of CD11b/CD18 adhesion to fibrinogen, primary screen, K562 cells, luminescence. inhibition, % at 10 µM. Integrin beta-2 (Homo sapiens) + Integrin alpha-M (Homo sapiens), P05107+P11215. ATPlite luminescence; Mn2+ added to activate the integrin. actives 0.54% (n = 93,000);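 active = primary inhibition of 50% or more at 10 µM, then 40% or more on retest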
# MRP-1 activ = H69AR viability gain despite doxorubicin, primary screen, MRP-1 activator project, H69AR cells, CellTiter-Glo; AID 799, 2007; viability increase, % at 10 µM; actives 0.61% (n = 140,000); viability rescue;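 active = viability gain under doxorubicin at or above a set limit, the compound median plus 3 SD, cut at about 4.7% in these data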;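 note: MRP-1 overexpressing cells given doxorubicin 25 µM after compound pretreatment; 18-22 h compound pretreatment then 72 h with doxorubicin before readout; 0% = doxorubicin-only wells and 100% = vehicle-treated cells without doxorubicin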
# Mac1 fbg enh = enhancers of CD11b/CD18 adhesion to fibrinogen, primary screen, K562 cells, luminescence | activation, % at 10 µM | actives 0.07% (n = 93,000) | ATPlite luminescence;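 active = 10 µM primary screen giving 50% or more activity, confirmed by 40% or more on retest at that dose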
# * marks the source's active call; other numbers are inactive results; · = no result given.
SMILES,Cav3 T inh,Pyk2 oligo antag,MRP reversal,Mac1 fbg inh,MRP-1 activ,Mac1 fbg enh
CNC(=O)c1sc(-c2ccc(Cl)cc2)nc1C,0.81,1.8,-3,4,2,-4
COc1ccc(/C=N/NC(=S)Nc2cccc(C(=O)O)c2)cc1OC,·,·,·,-8,4,-1
CCOC(=O)c1ccc(Nc2nc(-c3cccnc3)nc3ccccc23)cc1,0.0093,-3.5*,·,6,-3,9
Cc1ccc(C(C(=O)NC2CCCCC2)N(Cc2ccco2)C(=O)Cn2cnc3ccccc32)cc1 (stereo unspecified),-5.1*,-1.1,11,·,-5,·
COC(=O)c1ccc(NC(=S)N2CCN(Cc3ccccc3)CC2)cc1,0.26,-0.55,·,·,0,·
Cc1sc2ncnc(N3CCCCC3)c2c1C,-1.9,0.73,14,10,-1,-2
CCOC(=O)c1c(N2C(=O)C3C4C=CC(O4)C3C2=O)sc2c1CCCC2 (stereo unspecified),·,-0.28,8,-6,-4,2
COC(=O)Nc1ccc(C)c2nsnc12,·,0.62,2,1,-3,-5
CCCOc1ccc(NC(=O)CC2C(=O)N(C)C(=S)N2Cc2cccs2)cc1 (stereo unspecified),-3.9*,-1.3,·,·,-6,·
COc1ccc(CCCc2nnc(SCC(=O)Nc3cc(C)c(C)cc3Br)o2)cc1,-5.1*,-0.75,3,-12,1,0
COc1cc(C2OCC3C(c4ccc(OC5OC(CO)C(O)C(O)C5O)c(OC)c4)OCC23)ccc1O (stereo unspecified),-0.21,·,·,·,·,·
Cc1ccc(OCc2nc(-c3ccc(Cl)cc3)n[nH]2)cc1,-2.4,-1.2,8,1,5.4*,3
C=CCn1c(CSc2nc3ccccc3s2)nnc1SCC(=O)OCC,0.03,1.4,-4,-56,-2,-3
COc1ccc(S(=O)(=O)N2CCCN(S(=O)(=O)c3ccc(OC)c(C)c3)CC2)cc1C,-3.2,-1.5,-35,·,-3,·
COc1ccc(C2CC(c3ccc(OC)cc3)n3nc(N)nc3N2)cc1 (stereo unspecified),1.4,·,-4,9,·,-8
COc1cc(/C=N/NC(=O)/C(=C\c2ccc([N+](=O)[O-])cc2)NC(=O)c2ccccc2)cc(OC)c1O,0.16,-0.01,8,-5,0,5
CCOC(=O)CC(NC(C)=O)c1ccc([N+](=O)[O-])cc1 (stereo unspecified),·,·,·,·,-2,·
O=C(NCCOc1ccccc1F)c1ccccc1SCc1ccc(F)cc1,·,·,·,·,-3,·
COc1ccc(S(=O)(=O)NCCSc2ccc(C)cc2)cc1OC,-2.2,0.45,15,22,-2,-4
COc1cccc(OC)c1-c1nn2c(-c3cc(-c4ccccc4)n[nH]3)nnc2s1,0.91,-3.1*,·,·,-2,·
COc1ccc(-c2cc(-c3cccs3)nc(OC)c2C#N)cc1OC,·,·,·,7,-4,5
O=C(c1ccco1)N(CCC(c1ccccc1)c1ccco1)Cc1ccc(F)cc1 (stereo unspecified),-3.9*,-0.66,·,·,-1,·
COc1cc(Nc2nc(SCC#N)nc3ccccc23)cc(OC)c1OC,0.21,-0.13,-20,12,-3,0
Cc1ccc(C)c(N(CC(=O)NCc2ccc3c(c2)OCO3)C(=O)CCC(=O)Nc2ccccn2)c1,·,-2.8,3,2,-2,1
Cc1ccc(C)c(NC(=O)C(Sc2nc3ccc(C)cc3[nH]2)c2ccccc2)c1 (stereo unspecified),·,·,·,·,-5,·
SMILES,Cav3 T inh,Pyk2 oligo antag,MRP reversal,Mac1 fbg inh,MRP-1 activ,Mac1 fbg enh
Cn1cccc1Cc1nnc(SCC(=O)NC2CCCCC2)n1-c1ccc(F)cc1,-0.51,·,9,22,-2,-4
CCCCn1nc(CC(=O)O)c2ccccc2c1=O,-0.33,0.75,-3,-6,-2,0
CC(Sc1ccc(Cl)cc1)C(=O)NCc1ccc2c(c1)OCO2 (stereo unspecified),-5.8*,0.09,0,36,-2,-3
Cc1ccc(C(C)C)c(OCC(=O)N2CCOCC2)c1,-0.1,-0.16,-1,-14,-3,4
Cn1cccc1Cc1nnc(SCC(=O)Nc2ccc3c(c2)OCO3)n1-c1ccc(F)cc1,-8.5*,·,-9,0,-3,0
CC(NC(=O)CCN1C(=O)c2ccccc2C1=O)c1ccc2c(c1)CCCC2 (stereo unspecified),·,·,·,·,-1,·
COc1cccc(C(c2nnnn2CCc2ccccc2)N2CCN(c3ccccc3)CC2)c1OC (stereo unspecified),-4.2*,-3.3*,-4,·,-1,·
COc1ccc(C(=O)O/N=C(/C)c2cccs2)cc1,-1.3,0.12,·,71*,1,-7
Cc1ccc(COn2c(-c3ccc(Cl)cc3)nc3ccc([N+](=O)[O-])cc32)cc1,-1.9,-2.5,·,19,-6,0
CCN(CC)S(=O)(=O)c1cccc(NC(=O)C2SC(=Nc3ccc(C)cc3C)C(C(=O)NC(C)COC)=C2N)c1 (stereo unspecified),-8.6*,-0.74,·,7,-5,-3
Cc1cccc2cc(CN(Cc3ccc(F)cc3)C(=O)N(C)C)c3nnnn3c12,-6.1*,-2,-3,1,0,-2
CCCCn1nc2cc(C(=O)NCc3ccccc3OC)ccc2c1OCC,-0.4,·,·,-7,1,0
COc1ccc(NS(=O)(=O)c2ccc(NS(=O)(=O)c3ccc(SC)cc3)cc2)c(OC)c1,-4.9*,-0.87,-22,-7,-1,-2
O=C(NC1CCCC1)c1ccc(S(=O)(=O)N2CCOCC2)cc1,0.14,-0.36,-7,-5,-2,-3
COc1ccc([N+](=O)[O-])cc1N(CC(O)CN(CC(C)C)CC(C)C)S(=O)(=O)c1ccccc1 (stereo unspecified),-3.9*,-1.3,·,7,-2,-3
COc1cc(/C=C(\C#N)c2ccccn2)ccc1OCc1ccccc1Cl,·,-0.89,·,-5,5.9*,6
CCC(=O)NNc1ncnc2ccccc12,·,·,·,2,0,-2
CCOC(=O)COn1c(=O)c(-c2cc3ccccc3o2)[n+]([O-])c2ccccc21,-2,-0.9,·,·,-3,·
O=C(Cn1c(=O)n(Cc2ccc3c(c2)OCO3)c(=O)c2ccccc21)N1CCCc2ccccc21,-7.1*,-0.83,-2,·,2,·
Cc1cccc(Nc2nc(N)nc(CN3CCN(c4ccccc4)CC3)n2)c1,-3.7*,-0.15,-9,2,-1,0
Cc1nn(-c2cc(N3CCCCCC3)ccc2[N+](=O)[O-])c(=O)c2ccccc12,0.0084,-4.1*,-3,·,-2,·
CC1CCN(c2nc3ccc(C(=O)N4CCN(Cc5ccccc5)CC4)cc3s2)CC1,-5.8*,·,-5,30,0,8
COc1ccc(S(=O)(=O)Nc2ccc3ccccc3c2)cc1C,-1.5,-3.2*,-36,10,0,-2
CCNC(=S)NNC(=O)c1cc(-c2cccc(C)c2)nc2ccccc12,-2.5,0.27,·,60*,-1,-5
